LANA-H2A inh = blocks KSHV LANA binding to histone H2A/H2B; Q9QR71; cell-free LANA-H2A/H2B peptide, fluorescence polarization; inhibition, % (no concentration beside the values); hit rate 0.6% among 320,000; in the data active = inhibition mostly above about 10%, no sharp cut-off; inactive = mostly below about 6.7%
IDE cell inh = inhibits human insulin-degrading enzyme in HEK cells; AID 434962; FAbetaB cleavage, fluorescence polarization; hit rate 0.41% among 320,000; P14735; inhibition, % at 5.59 µM;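 active = percent inhibition above the average of all tested compounds plus 3 SD, set per screening campaign, cut at about 16% in these data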;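 also: IDE supplied by intact live HEK cells; FP after avidin binding of uncleaved biotin substrate so inhibition keeps polarization high; 0% = DMSO wells and 100% = 60 µM reference IDE inhibitor Ii1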
Mot1-301 SUMO = blocks SUMOylation pathway, rescuing yeast Mot1-301 growth. S. cerevisiae Mot1-301 growth rescue, ATP luminescence, 38.5C; percent above DMSO median, 100 means doubled. growth rescue, % at 18.8 µM. hit rate 1% among 320,000. AID 2716;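 active = every valid replicate shows activation above 250% relative to neutral control wells; inactive = the rest, any valid replicate at or below 250%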;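 also: OY570 slx delta 5 strain wells were the positive control but not used for scaling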
IDE cell activ = IDE (human) activation, cell-based. HEK cells, FAbeta-B cleavage, fluorescence polarization; 0% vehicle, 100% cell-free pure enzyme wells. activation, % at 5.96 µM. hit rate 0.073% among 340,000. AID 493087;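 active = activation above the mean of all tested compounds plus 3 SD, set per screening campaign, cut at about 17% in these data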
HDAC3 inhib = inhibitors of human histone deacetylase 3; O15379; recombinant HDAC3, fluorogenic peptide/trypsin coupled, fluorescence; inhibition, % at 8.3 µM; hit rate 0.15% among 320,000; AID 2718; in the data active = inhibition above about 26%, passing the limit was not always enough
IDE inh confirm = cellular human IDE inhibition, confirmation; shares compounds with IDE cell inh; HEK cells, FAbetaB cleavage, fluorescence polarization; inhibition, % at 5.59 µM; hit rate 51% among 1,200;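 active = mean inhibition across triplicate wells above the cutoff set by the earlier primary insulin-degrading enzyme screen, cut at about 16% in these data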;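 also: 0% = DMSO wells and 100% = 60 µM reference IDE inhibitor Ii1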
HEK cytotox = counter-screen for IDE inhibitors: cytotoxicity in HEK cells; shares compounds with IDE cell inh; HEK293 cytotoxicity, ATP luminescence; inhibition, % at 5.59 µM; hit rate 28% among 1,200; AID 449730; in the data active = inhibition above about 22%;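 also: 0% = vehicle wells and 100% = reference cytotoxic drug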
Starred values were filed as active, the others as inactive. The list is not random: actives were taken first. Their share in the collection is about 2.1%.

`CCc1ccc(OCC(=O)O/N=C(\N)c2cccnc2)cc1` gave LANA-H2A inh -2, IDE cell inh 17*, Mot1-301 SUMO 0, HDAC3 inhib -4, IDE inh confirm 3 and HEK cytotox 11.
CC(=O)Nc1nc(C)cs1 was read as LANA-H2A inh -2, IDE cell inh 3, Mot1-301 SUMO -2, IDE cell activ 9 and HDAC3 inhib -6.
Cc1ccc(C(C(=O)NCC2CCCO2)N(Cc2ccccc2)C(=O)c2ccc(-c3ccccc3)[nH]2)o1 (stereo not given) was read as LANA-H2A inh 0, IDE cell inh 21*, Mot1-301 SUMO 6, IDE cell activ -13, HDAC3 inhib -3, IDE inh confirm 7 and HEK cytotox 13.
For COc1ccc(C(=O)C2CCCN(C(=O)c3ccc4nccnc4c3)C2)c(C)c1 (stereo not given) the results were LANA-H2A inh 4, IDE cell inh 1, Mot1-301 SUMO 223, IDE cell activ -4 and HDAC3 inhib -5.
For CCSc1nnc(SCC(=O)c2c(N)n(C)c(=O)n(C)c2=O)s1 the results were IDE cell activ 0.
COc1cc(N2CCCC2)c(OC)cc1/C=C1/NC(=S)NC1=O was read as LANA-H2A inh -7, IDE cell inh 118*, Mot1-301 SUMO -18, IDE cell activ -120, HDAC3 inhib 4, IDE inh confirm 150* and HEK cytotox 11.
For Cc1cc(OCC(O)CN2CCc3ccccc3C2)ccc1Cl (stereo not given) the results were LANA-H2A inh 0, IDE cell inh 3, Mot1-301 SUMO 8, IDE cell activ 0 and HDAC3 inhib 4.
O=C1C=C(N2CCN(c3ccccn3)CC2)C(=O)c2c(O)ccc(O)c21 was read as IDE cell activ 4.
C/C(Cl)=C/Cn1c(SCC(C)C)nc2c1c(=O)[nH]c(=O)n2C was read as LANA-H2A inh 10, IDE cell inh 0, Mot1-301 SUMO -2, IDE cell activ 2 and HDAC3 inhib -3.
CCCCN(C(=O)C1CC(=O)N(CCc2ccc(OC)c(OC)c2)C1)c1c(N)n(CCCC)c(=O)[nH]c1=O (stereo not given) was read as LANA-H2A inh 5, IDE cell inh 10, Mot1-301 SUMO 6 and IDE cell activ 4.
`COc1cc(C2NC(=S)NC(O)(C(F)(F)F)C2C(=O)c2cccs2)cc(OC)c1O` (stereo not given) gave LANA-H2A inh -4, IDE cell inh 3, Mot1-301 SUMO -8, IDE cell activ -2 and HDAC3 inhib 7.
`Cc1cccc(N2CCN(CC(=O)Nc3ccc(S(=O)(=O)N4CCOCC4)cc3)CC2)c1C` gave LANA-H2A inh 4, IDE cell inh 19*, Mot1-301 SUMO -5, IDE cell activ -12, HDAC3 inhib -1, IDE inh confirm 9 and HEK cytotox 43*.
COc1ccc(-c2nnc3ccc(SCC(=O)Nc4nc5ccccc5s4)nn23)cc1OC was read as LANA-H2A inh -1, IDE cell inh 18*, Mot1-301 SUMO 10, IDE cell activ -24, HDAC3 inhib 3, IDE inh confirm 5 and HEK cytotox 11.
Cc1ccc(C(=O)/C=C/c2cc(Br)cc(Br)c2O)o1 was read as LANA-H2A inh 0, IDE cell inh 16*, Mot1-301 SUMO -21, IDE cell activ -13, HDAC3 inhib -2, IDE inh confirm 26* and HEK cytotox 21.
For O=C(Nc1ccccc1)NN1CC(=O)N(c2ccc(Cl)cc2)CC1=O the results were LANA-H2A inh 1, IDE cell inh -1, Mot1-301 SUMO -2, IDE cell activ -2 and HDAC3 inhib 12.
`Cc1ccc(C(=O)N2[C@@H]3CN(C)C(=O)[C@@]2(C)[C@H]2C(=O)N(C)C(=O)[C@@H]32)cc1` gave IDE cell activ 5.
For N#C/C(=C/c1ccc(N2CCOCC2)o1)c1nc2ccccc2[nH]1 the results were LANA-H2A inh -51, IDE cell inh 36*, Mot1-301 SUMO 11, IDE cell activ -157, HDAC3 inhib 1, IDE inh confirm 26* and HEK cytotox 28*.
O=C1N/C(=N\S(=O)(=O)Cc2ccccc2)S/C1=C/c1cc([N+](=O)[O-])ccc1O was read as LANA-H2A inh 1, IDE cell inh 40*, Mot1-301 SUMO -3, IDE cell activ -46, HDAC3 inhib inconclusive, IDE inh confirm 75* and HEK cytotox 9.
`COc1cc(C(=O)OCC(=O)Nc2ccc3c(c2)OC(F)(F)O3)ccc1OCc1c(C)noc1C` gave LANA-H2A inh -1, IDE cell inh 17*, Mot1-301 SUMO -12, IDE cell activ 1, HDAC3 inhib -1, IDE inh confirm 3 and HEK cytotox 7.
For O=C(Nc1ccc(-c2nc3ccccc3s2)cc1)c1cc(-n2cnnc2)ccc1Cl the results were LANA-H2A inh 13, IDE cell inh 22*, Mot1-301 SUMO 5, IDE cell activ -8, HDAC3 inhib -3, IDE inh confirm 5 and HEK cytotox 67*.
Screening O=S(=O)(/C=C/c1ccccc1)c1ccccc1 returned LANA-H2A inh -1, IDE cell inh 0, Mot1-301 SUMO 1, IDE cell activ 5 and HDAC3 inhib -4.
For O=C(NCC1CCCO1)c1cccc2c1C(=O)c1ccc(N3CCC(Cc4ccccc4)CC3)cc1S2(=O)=O (stereo not given) the results were LANA-H2A inh 4, IDE cell inh 50*, Mot1-301 SUMO -10, IDE cell activ -44, HDAC3 inhib 1, IDE inh confirm 83* and HEK cytotox 50*.
CCOC(=O)c1c(C)n(-c2ccc(C)cc2)c2ccc(OCC(O)CNCC3CCCO3)cc12 (stereo not given) was read as LANA-H2A inh -6, IDE cell inh 17*, Mot1-301 SUMO -3, IDE cell activ -10, HDAC3 inhib 12, IDE inh confirm 7 and HEK cytotox 13.
Cn1c(SCCOc2ccc(Cl)cc2)nnc1-c1ccncc1 was read as LANA-H2A inh 5, IDE cell inh 44*, Mot1-301 SUMO -17, IDE cell activ -48, HDAC3 inhib 3, IDE inh confirm 15 and HEK cytotox 16.
`COc1ccc(O)c(C(=O)c2cnn(C(=O)c3cc(C)oc3C)c2)c1` gave LANA-H2A inh -6, IDE cell inh 2, Mot1-301 SUMO 145, IDE cell activ 2 and HDAC3 inhib -1.
Screening Cc1ccc(-c2n[nH]c(=S)c3ccccc23)cc1S(=O)(=O)NCC1CCCO1 (stereo not given) returned LANA-H2A inh -4, IDE cell inh 22*, Mot1-301 SUMO 116, IDE cell activ -11, HDAC3 inhib -3, IDE inh confirm 5 and HEK cytotox 16.
